RORgamma inh – qHTS for inhibitors of ROR gamma transcriptional activity | Drosophila S2 Gal4-RORgamma UAS-luciferase reporter, 20 h | 310,000 tested, 5.4% active | Potency, µM (highest dose often 53.6 µM), inactives show top-dose activity change, negative = inhibition, actives largely listed as inhibitors | Nuclear receptor ROR-gamma (Mus musculus), P51450; further: potency means the concentration at half of the fitted maximal effect; nearly all actives have a fitted effect of over 60% in size
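Drosophila Schneider cells stably carrying a metallothionein-driven Gal4 DBD–ROR gamma fusion and a UAS-Photinus luciferase reporter were exposed to compound for 1 hr, then induced with copper sulfate (700 uM final) for 20 hr at ambient temperature before luminescence reading.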
rTrxR1 inhibitor – qHTS Assay for Inhibitors of Mammalian Selenoprotein Thioredoxin Reductase 1 (TrxR1): qHTS; Thioredoxin reductase 1, cytoplasmic (Rattus norvegicus), O89049; recombinant rTrxR1, NADPH fluorescence consumption, selenite substrate; Potency, µM (series often up to 114 µM), inactives show top-dose activity change, negative = inhibition, hits mostly inhibitors; 390,000 tested, 1% active; AID 588453, 2011; further: potency means the concentration at half of the fitted maximal effect; nearly all actives have a fitted effect of over 65% in size
Target sequence (O89049 whole entry, looked up): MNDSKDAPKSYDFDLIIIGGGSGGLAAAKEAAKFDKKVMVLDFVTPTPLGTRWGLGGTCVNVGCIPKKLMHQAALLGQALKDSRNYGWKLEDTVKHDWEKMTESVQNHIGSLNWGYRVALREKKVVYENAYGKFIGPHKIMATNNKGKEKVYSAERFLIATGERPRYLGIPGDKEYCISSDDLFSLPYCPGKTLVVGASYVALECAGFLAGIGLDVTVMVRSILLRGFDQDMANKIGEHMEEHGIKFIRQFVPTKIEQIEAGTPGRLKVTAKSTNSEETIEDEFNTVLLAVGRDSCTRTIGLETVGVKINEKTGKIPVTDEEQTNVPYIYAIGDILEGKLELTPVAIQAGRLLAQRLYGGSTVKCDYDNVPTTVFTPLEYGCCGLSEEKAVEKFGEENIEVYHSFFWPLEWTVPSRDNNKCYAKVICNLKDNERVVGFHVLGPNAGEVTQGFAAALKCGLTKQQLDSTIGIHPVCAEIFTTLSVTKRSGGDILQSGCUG
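Rat TrxR1 (90 nM in the dispensed reagent) was pre-reduced with 400 uM NADPH for 5 min at room temperature, then incubated with compound for 15 min. After 400 uM selenite was added, NADPH fluorescence (Ex 340/Em 450 nm) was followed for 8 min.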
GALK inh – qHTS Assay for Inhibitors of Human Galactokinase (GALK). P51570. AID 1868, 2009. Purified GALK, Kinase-Glo residual ATP luminescence. 270,000 tested, 0.007% active. Potency, µM (series often up to 57.5 µM), inactives show at the top dose activity change, negative = inhibition, hits mostly inhibitors; further: potency means the concentration at half of the fitted maximal effect
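5 nM enzyme, 35 uM ATP, 100 uM galactose, 20 mM HEPES pH8.0, 5 mM MgCl2; 1 h RT; residual ATP by Kinase-Glo Plus luminescence, qHTS format.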
Gal4-VP16 FLuc – VP16 counterscreen qHTS for inhibitors of ROR gamma transcriptional activity. Potency, µM (titrated, usually from 53.6 µM), inactives show at the top dose activity, negative = inhibition, actives largely listed as inhibitors. 310,000 tested, 3.5% active. AID 2546, 2010. Drosophila S2 Gal4-VP16 UAS-luciferase, luminescence, 20 h;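 further: Gal4-VP16 expression switched on by copper sulfate through the metallothionein promoter; potency means the concentration at half of the fitted maximal effect; nearly all actives have a fitted effect of over 50% in size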
Coupling enz – qHTS Assay for Inhibitors of Fructose-1,6-bisphosphate Aldolase from Giardia Lamblia: Coupling assay counterscreen. coupling enzyme system counterscreen, AmpLite Red fluorescence. activity change, negative = inhibition, % at 58.2 µM, hits read low. 290,000 tested, 0.67% active. AID 2472, 2010; in the data active means activity change below about -30%
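Compounds tested against the coupling enzymes alone at 57.5 uM final; readout was AmpLite Red fluorescence (525/598 nm) after 20 min at RT.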
TrxR1 substrate – qHTS Assay for Substrates of Mammalian Selenoprotein Thioredoxin Reductase 1 (TrxR1): qHTS; Thioredoxin reductase 1, cytoplasmic (Rattus norvegicus), O89049; purified TrxR1 substrate turnover, NADPH consumption readout; Potency, µM (top dose mostly 114 µM), without a hit: top-dose activity change, negative = substrate turnover; 390,000 tested, 0.01% active; further: potency means the concentration at half of the fitted maximal effect; nearly all actives have a fitted effect of over 50% in size
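Rat TrxR1, dispensed at 90 nM, was prereduced with 400 uM NADPH (final) for 5 min at ~22 deg C, then incubated with compound 15 min before 400 uM selenite. A first-read NADPH fluorescence drop versus no-compound background flagged substrates.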
Starred values were filed as active, the others as inactive; ? = inconclusive; . = not tested or not shown; [ ] = another dose, or the depositor's remark. Shown are actives, neighbours in structure and some others; about 5.9% of the full set was active somewhere. Unless noted, the call rests on the fitted dose curve; in most records, active means well fitted curve in the direction sought with a large enough effect; inconclusive means small, poorly fitted or top-dose-only effect, or another doubt; inactive means no such curve, though single readings can be large; an effect the other way counts as inactive or inconclusive. On the % scale 0 is the no-effect control and ±100 the full control effect.

SMILES	RORgamma inh	rTrxR1 inhibitor	GALK inh	Gal4-VP16 FLuc	Coupling enz	TrxR1 substrate
Fc1cccc(NC(=S)NCc2ccc(Cl)cc2)c1	6.3µM*	-16%	4%	18µM*	2	-14%
O=C(Nc1cccc2ccccc12)c1ccc([N+](=O)[O-])s1	-30%	-11%	-2%	?	0	2%
COc1ccc(NC(=O)c2cc(S(=O)(=O)Nc3ccc(OC)cc3)cs2)cc1	1%	?	5%	11µM*	4	-8%
CCOc1ccc(OCC)c(C2C(C#N)=C(N)N(c3cccnc3)C3=C2C(=O)CC(C)(C)C3)c1 (stereo unspecified)	11%	?	1%	5%	-52*	-12%
C[C@H]1CC[C@@]2(O[C@H](CCO)C[C@H](O)[C@H]2O)O1	.	-13%[57.1 µM]	.	.	.	2%[57.1 µM]
O=C1OC2(CCCCC2)OC(=O)C1=CNc1ccc2c(c1)OCO2	0%	-19%	4%	-17%	-10	-7%
COC(=O)c1ccc(C23CC4(C2)[C@H](CN(Cc2ccc(-c5ccccc5)cc2)[C@@H]4c2ccccc2)C3c2ccc(C(F)(F)F)cc2)cc1 (stereo partly specified)	21%	-20%	-1%	13%	0	-9%
O=C(OCc1c(Cl)cccc1Cl)c1cccnc1	-2%	-20%	-1%	1%	13	-7%
COc1ccc(CCNC(=O)CS(=O)Cc2nc(-c3ccccc3F)oc2C)cc1OC (stereo unspecified)	0%	50µM*	-2%	16%	2	24%
CC1(C)Cc2c(c(-c3ccco3)[nH]c(=O)c2C#N)CS1	-31%	?	1%	-17%	-43*	5%
CC1=CN2C(=N)/C(=C/c3ccc(Sc4ccc(C)cc4)o3)C(=O)N=C2S1	2.2µM*	-19%	3%	4µM*	0	-21%
O=S(=O)(c1ccccc1)n1c(C(O)c2ccccn2)cc2ccccc21 (stereo unspecified)	-26%	10%	0%	-5%	-1	-3%
CC(C)C(C(=O)Nc1ccncc1)c1ccc(Cl)cc1 (stereo unspecified)	13%	20%	1%	?	.	-6%
COc1ccccc1CC1S/C(=N/N=C/c2ccco2)NC1=O (stereo unspecified)	2.2µM*	7%	15%	7.1µM*	1	-6%
COc1ccc(-n2cnc3cc(NCc4cccs4)ccc32)cc1	14µM*	3%[57.1 µM]	1%	7%	-1	9%[57.1 µM]
CCc1ccc(C(C)NC(=O)C2CCCC2)cc1 (stereo unspecified)	-18%	3%	0%	-3%	0	0%
O=c1nc(N2CCOCC2)ccn1-c1nc(-c2ccccc2)sc1-c1ccccc1	?	17%	3%	-6%	1	8%
CCOC(=O)c1cnc(SC2CC(=O)N(c3cccc(OC)c3)C2=O)nc1N (stereo unspecified)	-14%	-8%	1%	?	-1	-8%[57.1 µM]
Cc1ccnc(NC(=S)NC(=O)/C=C/c2ccc(Cl)cc2)c1	14µM*	12%	1%	13µM*	3	-1%
Cc1ccc(C(=O)NNC(=S)NCC2CCCO2)cc1[N+](=O)[O-] (stereo unspecified)	5.6µM*	1%	-1%	-22%	.	5%
CCN(CC)c1ccc(N=Nc2nn(C)c(C)c2[N+](=O)[O-])cc1	5µM*	-6%	0%	?	-5	-7%
CCOc1ccc(NC(=S)NC(=O)c2c(Cl)c(C)nn2C)c([N+](=O)[O-])c1	10µM*	-3%	1%	?	-3	-5%
O=C(N/N=C/c1cccc(O)c1)c1cc(-c2ccccc2)nc2ccccc12	22%	27%	.	-8%	1	4%
CCC(CC)c1nnc(NC(=O)Cc2cccs2)s1	?	-11%	3%	7%	2	1%
CCc1cccc(NC(=S)N(CCN(C)C)C(C)c2ccncc2)c1 (stereo unspecified)	14µM*	-21%	-2%	-2%	0	-12%
SMILES	RORgamma inh	rTrxR1 inhibitor	GALK inh	Gal4-VP16 FLuc	Coupling enz	TrxR1 substrate
Cc1ccnc(NC(=S)NC(=O)/C=C/c2ccccc2)c1	2.8µM*	36%	6%	?	0	8%
CC(=O)c1cccc(NC(=O)CSc2ccc(-c3ccco3)nn2)c1	12%	11µM*	-5%	10%	.	-4%
CC(=O)c1c(C)[nH]c(C(=O)Nc2nc(C)cs2)c1C	4.5µM*	29%[57.1 µM]	11%	10µM*	0	11%[57.1 µM]
CC(C)(C)c1ccc(-c2nnc(SC3CCOC3=O)n2Cc2ccccc2)cc1 (stereo unspecified)	16µM*	?	1%	?	1	-10%
Cc1cc(NC(=O)CCCN2C(=O)/C(=C/c3cccs3)SC2=S)no1	-27%[10 µM]	4%	-1%	?	5	-8%
Cc1noc2c1C(c1ccc(N(C)C)cc1)C1=C(CC(C)(C)CC1=O)N2 (stereo unspecified)	-11%	50µM*	-4%	8%	1	6%
CC(C)Cn1c(C23CC4CC(CC(C4)C2)C3)n[nH]c1=S	3.2µM*	-12%	-4%	3.2µM*	1	-1%
N#C/C(=C\c1cccc(OCC(=O)O)c1)c1nc2ccccc2[nH]1	8%	-5%	-8%	5%	0	-6%
CCSc1nnc(NC(=O)c2ccc3c(c2)OCO3)s1	-23%	1%[57.1 µM]	1%	?	-12	13%[57.1 µM]
COCCn1c(C)cc(C(=O)CSc2nnc3ccccn23)c1C	3.2µM*	6%	1%	?	0	-2%
CCOC(=O)c1nnn(-c2ccccc2)c1C	27%	31%	0%	12%	4	18%
Cc1ccccc1C(=O)/C(C#N)=N/Nc1c(C)n(C)n(-c2ccccc2)c1=O	8.9µM*	?	-2%	20µM*	0	-19%
COc1ccc(C)cc1Nc1n[n+](-c2ccccc2)c(-c2ccc(OC)c(OC)c2OC)s1	?	-20%	.	-15%	-2	-7%
CCOC(=O)N1CCC(NC(=O)c2oc3c(c2C)-c2[nH]ncc2CC3)CC1	0%	-1%	-1%	7%	-41*	9%
CC(C)c1ccccc1NC(=O)COC(=O)CCN1C(=O)/C(=C\C=C\c2ccccc2)SC1=S	2.5µM*	7%[57.1 µM]	4%	4µM*	-1	-6%[57.1 µM]
CCc1ccc(OS(=O)(=O)c2cn(C)c(=O)n(C)c2=O)cc1	1%	6%[57.1 µM]	0%	4%	1	12%

Screens: PubChem BioAssay, National Center for Advancing Translational Sciences (NCATS)
